Hit rate of the full screen: of about 2,400 compounds, fewer than 10 were called active. Inconclusive results (about 1%) are left out.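 The calls were made as follows: active = highest replicate activation at or above 34% and every replicate reaching that threshold; inconclusive = meets only one of the two criteria; inactive = meets neither criterion.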 A selection follows.
The compounds below were run against Protein FosB (Mus musculus) (UniProt P13346) (assay: activators of mouse delta FosB DNA binding, confirmation, biochemical, fluorescence polarization, TAMRA-CDK5 oligo, cherry-picked samples (AID 588690;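 also: higher polarization means more probe DNA bound by delta FosB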)). Conditions: purified delta FosB, at 24.9 µM, active compounds read high, normalised: neutral wells 0, positive control 100.
Chain of Protein FosB (Mus musculus) (P13346 whole entry, looked up): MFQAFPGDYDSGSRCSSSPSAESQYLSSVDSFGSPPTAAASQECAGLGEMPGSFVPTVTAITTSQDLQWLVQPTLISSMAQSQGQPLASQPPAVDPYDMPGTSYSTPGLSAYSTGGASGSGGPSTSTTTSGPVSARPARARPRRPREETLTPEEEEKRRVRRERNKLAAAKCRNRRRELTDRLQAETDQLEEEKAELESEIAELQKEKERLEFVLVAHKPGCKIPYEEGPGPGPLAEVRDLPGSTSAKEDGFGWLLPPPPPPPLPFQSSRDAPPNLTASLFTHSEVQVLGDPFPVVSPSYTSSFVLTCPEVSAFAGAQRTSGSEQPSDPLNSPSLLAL
For `O=C(Nc1ccc(Br)cc1)c1cc(S(=O)(=O)Nc2ccccn2)ccc1Cl`, the activation was 0.723% (inactive). In the case of `COc1cccc(CNC(=O)c2nnn(CC(=O)Nc3cc(Cl)ccc3C)c2N)c1`, the activation is reported as 5.89% (inactive). In the case of `Cc1ccc2nc(-c3ccccn3)cc(C(=O)Nc3ccc4c(c3)OCO4)c2c1`, the activation is reported as 5.01% (inactive). With `CN(C)CC(O)COc1ccc(C(C)(C)c2ccc(OCC(O)CN(C)C)cc2)cc1` (stereo unspecified) the activation was 3.1% (inactive). With `O=C(Cn1cc(-c2nnnn2-c2ccc(Cl)cc2)c(=O)c2ccccc21)c1ccccc1` the activation was 0.385% (inactive). With `CCn1c(=O)c2cc(C(=O)Nc3cccc(C(C)=O)c3)sc2c2ccccc21` the activation was 8.7% (inactive). In the case of `CC(=O)Nc1ccc(C(=O)CSc2nnc(Cc3ccccc3)o2)cc1`, the activation is reported as 1.84% (inactive). For `O=C(N/N=C/c1cccc(O)c1)c1cc2c(ccc3ccccc32)o1`, the activation was -5.62% (inactive). `CC(=O)c1ccc(NC(=O)C2CC(=O)Nc3nc4ccccc4n32)cc1` (stereo unspecified) was tested, and the activation was -4.9% (inactive). With `CCCCn1c(N)c(N(CCC(C)C)C(=O)COC(=O)c2ccc(CC)cc2)c(=O)[nH]c1=O` the activation was 0.0735% (inactive). `Cc1sc2nc(CSCC(=O)Nc3c(Cl)cccc3Cl)[nH]c(=O)c2c1C` was tested, and the activation was -0.487% (inactive). With `COc1cccc(NC(=O)Cn2c3ccc(F)cc3c3nc4n(c(=O)c32)CCS4)c1` the activation was -5.72% (inactive). With `COc1ccc(-c2cc3n(n2)CCc2nc4ccccc4n2-3)cc1` the activation was 6.36% (inactive). `O=C(COC(=O)c1ccc(S(=O)(=O)N2CCc3ccccc3C2)cc1)NC(=O)NCc1ccco1` was tested, and the activation was -0.464% (inactive). In the case of `O=c1c2ccccc2oc2nc(C3CCCCC3)n(Cc3ccco3)c(=O)c12`, the activation is reported as -1.5% (inactive). In the case of `Cc1ccc2nc(NC(=O)C3CCN(S(=O)(=O)c4ccc5c(c4)oc(=O)n5C)CC3)sc2c1`, the activation is reported as -11.8% (inactive). `COC(=O)c1sc2ncccc2c1OCc1ccc(Cl)cc1Cl` was tested, and the activation was -1.37% (inactive). For `O=C(N/N=C/c1ccco1)c1ccc(NC(=O)C2CC2)cc1`, the activation was -0.767% (inactive). In the case of `O=C1c2cccc3cccc(c23)C(=O)N1c1cccc(O)c1`, the activation is reported as 3.04% (inactive). For `COc1cc2[nH]c(=O)n(Cc3ccc(C(=O)NC4CCN(Cc5ccccc5)CC4)cc3)c(=O)c2cc1OC`, the activation was 0.608% (inactive). `Cc1ccc(-c2cc(C(=O)N/N=C/C=C/c3ccccc3)n[nH]2)o1` was tested, and the activation was 2.21% (inactive). In the case of `COc1ccccc1NC(=O)C1=C(C)Nc2nnnn2C1c1cccc(Br)c1` (stereo unspecified), the activation is reported as 5.03% (inactive). `Nc1nonc1-n1nnc(C(=O)N/N=C/c2ccc(Cl)cc2)c1-c1ccc2c(c1)OCO2` was tested, and the activation was 1.91% (inactive). In the case of `COC(=O)c1ccc(C23CC4(C2)[C@H](CN(Cc2cccnc2)[C@@H]4c2ccccc2)C3c2ccc(Cl)nc2)cc1` (stereo partly specified), the activation is reported as -13.4% (inactive). In the case of `COc1ccc(C(=O)Nc2c(N)nc(SCC(=O)Nc3ccc(C(C)=O)cc3)[nH]c2=O)cc1`, the activation is reported as 5.95% (inactive). With `COc1ccc(NC(=O)CCC(=O)Nc2nnc(C3CCCCC3)s2)cc1` the activation was 3.71% (inactive). In the case of `COc1ccc(C(=O)n2nc(-c3ccc(Cl)cc3)nc2N)cc1OC`, the activation is reported as 0.58% (inactive). In the case of `N#Cc1c(N)nc2c3c(sc(=N)c2c1N)NC(=O)CC3c1ccccc1Cl` (stereo unspecified), the activation is reported as 3.21% (inactive). `Cc1ccc(NC(=O)COc2ccc(/C=N\NC(=O)c3cccnc3)cc2)cc1C` was tested, and the activation was 5.95% (inactive). `CCOc1ccccc1NC(=O)Cn1nnc(C(=O)NCc2cccs2)c1N` was tested, and the activation was 2.5% (inactive). `CCOc1ccc2nc(N(CCN(C)C)C(=O)c3ccc4ccccc4c3)sc2c1` was tested, and the activation was -2.94% (inactive). In the case of `COc1ccccc1CNC(=O)Cn1c(=O)oc2cc(Cl)ccc21`, the activation is reported as 5.98% (inactive). `O=C(Cc1ccc(-n2c(=O)c3sccc3n(Cc3ccc(F)cc3)c2=O)cc1)NCc1ccco1` was tested, and the activation was 7.21% (inactive). With `COc1ccc(/C=C/C(=O)Nc2ccc(C34CC5CC(CC(O)(C5)C3)C4)cc2)cc1OC` the activation was 5.41% (inactive). In the case of `COc1ccc(Nc2nc(NCc3ccco3)nc(N/N=C/c3ccccc3Cl)n2)cc1`, the activation is reported as 2.55% (inactive). For `Cc1ccc(-c2cc(C(=O)NCc3cn(C)nc3C)c3cc(Br)ccc3n2)cc1`, the activation was -0.3% (inactive). For `Cc1cccc(C(=O)Nc2ccccc2-c2nnn(CC(=O)Nc3ccc4c(c3)OCCO4)n2)c1`, the activation was -0.9% (inactive). `COC(=O)c1scc(C)c1NC(=O)CSc1ccc(Cl)cc1` was tested, and the activation was 4.2% (inactive). For `CC[C@@H](C)[C@@H]1CN([C@@H](C)CN2CCC[C@H]2CN2C(N)=NC[C@H]2C(C)C)C(=N)N1CCc1ccc(Cl)c(Cl)c1`, the activation was -6.51% (inactive). In the case of `Cc1ccccc1NC(=O)c1ccc(COc2ccc3c(C)cc(=O)oc3c2)cc1`, the activation is reported as 1.47% (inactive). With `Cc1nnc(NC(=O)Nc2ccc(Cl)c(Cl)c2)s1` the activation was 0.165% (inactive). For `NC(=O)NC(=O)CSc1nc2cc([N+](=O)[O-])ccc2n1-c1cccc(C(F)(F)F)c1`, the activation was 3.51% (inactive). `O=C(Cn1cnc2c(nnn2Cc2ccc(F)cc2)c1=O)NCc1ccc2c(c1)OCO2` was tested, and the activation was 3.1% (inactive). For `O=C(Nc1ccccc1)c1ccc(NC(=O)c2cccs2)cc1`, the activation was 6.7% (inactive). With `COC(=O)c1nc2n(n1)C(c1ccc([N+](=O)[O-])cc1)C(C(=O)Nc1ccc(Cl)cc1)=C(C)N2` (stereo unspecified) the activation was 2.9% (inactive). For `COc1ccc(/C=C/C(=O)Nc2c(C)nn(C)c2C)cc1COc1ccc(Br)cc1`, the activation was 5.31% (inactive). `CCCOc1ccc(C(=O)C(CCC(CNCC)C(=O)c2ccc(OCCC)cc2)CNCC)cc1` (stereo unspecified) was tested, and the activation was 4.31% (inactive). In the case of `COc1ccc(CC(=O)Nc2ccc(C(=O)NC(C)(C)C)cc2)cc1`, the activation is reported as -6.76% (inactive). For `CC(=O)Nc1ccc(S(=O)(=O)NCC(=O)OCc2cc(=O)oc3ccc4ccccc4c23)cc1`, the activation was -1.24% (inactive). `O=C(CN1C(=O)c2cccc3cccc1c23)Nc1ccccc1` was tested, and the activation was 5.42% (inactive). For `O=C(COc1coc(CN2CCN(c3ccccc3F)CC2)cc1=O)N1CCc2ccccc21`, the activation was -0.869% (inactive). For `CCOc1ccc(-n2c(SCC(=O)Nc3ccc(OC)cc3)nc3sc4c(c3c2=O)CCN(C)C4)cc1`, the activation was -0.551% (inactive). `C#CCOCCOCCOCCNc1nc(N2CCN(C(=O)C(Cc3ccc(O)cc3)n3cc(C(N)CC(C)C)nn3)CC2)nc(N2CCN(C(=O)C(Cc3ccc(O)cc3)n3cc(C(N)C(C)CC)nn3)CC2)n1` (stereo unspecified) was tested, and the activation was 2.47% (inactive). With `CN(C)CCN(C(=O)CN1C(=O)c2ccccc2C1=O)c1nc2cc3c(cc2s1)OCCO3` the activation was 0.813% (inactive). With `Cc1ccc(NC(=O)COc2ccc(/C=C3/NC(=O)NC3=O)cc2)cc1` the activation was 2.85% (inactive). For `O=C(Nc1cccnc1Cl)c1cc(-c2ccccc2O)on1`, the activation was -0.741% (inactive). For `CCOC(=O)C1=C(O)/C(=C/c2ccc(OCC(=O)Nc3ccc(C)cc3)cc2)N=C1C`, the activation was 3.13% (inactive). With `c1ccc(C[C@H]2CNCCN2CCC23CC4CC(CC(C4)C2)C3)cc1` the activation was 2.28% (inactive). `COc1ccc(CNC(=O)c2nnn(CC(=O)Nc3cc(C)cc(C)c3)c2N)cc1` was tested, and the activation was 3.37% (inactive). In the case of `Cc1ccc(S(=O)(=O)N2CCC(Oc3ccc(-n4cnnn4)cc3)CC2)cc1`, the activation is reported as -4.91% (inactive). With `Cn1cccc1/C=C1\SC(=O)N(CC(=O)Nc2ccc(F)cc2)C1=O` the activation was 0.105% (inactive). With `COc1ccc(/C=C/C(=O)OCC(=O)N2CCN(S(=O)(=O)c3ccc(C)cc3C)CC2)cc1OC` the activation was -0.0445% (inactive). For `O=C(Cn1nnc(-c2ccc3c(c2)OCO3)n1)NCc1ccco1`, the activation was -2.21% (inactive). In the case of `Nc1nc(SCC(=O)Nc2cc(C(F)(F)F)ccc2Cl)[nH]c(=O)c1NC(=O)c1ccco1`, the activation is reported as -8.35% (inactive). In the case of `O=C(N/N=C/c1cccc(Br)c1)c1ccc(N2CCCC2=O)cc1`, the activation is reported as 3.06% (inactive). With `Nc1ccc(C(=O)OCC(=O)NC2CCCc3ccccc32)cc1[N+](=O)[O-]` (stereo unspecified) the activation was 0.712% (inactive). `COc1ccc(Br)cc1C(=O)NC(=S)Nc1cc(-c2nc3ccccc3[nH]2)ccc1C` was tested, and the activation was -0.0125% (inactive). With `COc1cccc(OCc2cc(/C=N/NC(=O)c3nc(Cl)c(Cl)c(N)c3Cl)ccc2OC)c1` the activation was 1.13% (inactive). With `Cc1cc(C)c2nc3nc(C)cc(C)c3c(N)c2c1` the activation was 0.483% (inactive). `O=C(Nc1ccccc1)Nc1nnc(COc2ccccc2F)s1` was tested, and the activation was -9.71% (inactive). For `Cc1ccc(OCC(=O)Nc2ccccc2C(=O)NC2CC2)cc1C`, the activation was 1.23% (inactive). With `COc1ccc(-c2cc(=O)c3c(O)cc(O[C@@H]4O[C@H](CO[C@@H]5O[C@@H](C)[C@H](O)[C@@H](O)[C@H]5O)[C@@H](O)[C@H](O)[C@H]4O)cc3o2)cc1O` the activation was 0.468% (inactive). With `O=C(Nc1ccc(S(=O)(=O)N2CCc3ccccc3C2)cc1)c1ccccc1` the activation was 6.54% (inactive). In the case of `NC(N)=Nc1nc2ccc(Br)cc2c(=O)[nH]1`, the activation is reported as -0.0365% (inactive). With `Cc1cc(NC(=O)Nc2c[nH]c(=O)[nH]c2=O)ccc1Br` the activation was 7.25% (inactive). `CCN1CCN(c2cc3nc(C)n(Cc4ccccc4)c(=O)c3cc2NC(=O)c2ccccc2F)CC1` was tested, and the activation was 3.66% (inactive). In the case of `C=CCn1c(=NC(=O)c2ccc(S(=O)(=O)N3CCCC3)cc2)sc2cc(NC(C)=O)ccc21`, the activation is reported as 2.06% (inactive). In the case of `CS(=O)(=O)c1ccc(-c2nnn(CC(=O)Nc3ccc4c(c3)OCCO4)n2)cc1`, the activation is reported as 2.96% (inactive). `CC(=O)Nc1ccc(NC(=O)COc2ccccc2C(=O)Nc2cccc(Cl)c2Cl)cc1` was tested, and the activation was -3.31% (inactive). In the case of `Cn1c(=O)oc2cc(S(=O)(=O)N3CCC(C(=O)Nc4ccc(OC(F)(F)F)cc4)CC3)ccc21`, the activation is reported as 3.32% (inactive). With `Cc1ccc(C(=O)NNC(=O)c2cc3cc4ccccc4nc3s2)cc1` the activation was -0.255% (inactive).

From PubChem BioAssay AID588690 (Broad Institute, 2011)
